# Screens from PubChem BioAssay.
# Sampled rows, rich in hits. Any-hit rate of the full collection: about 2.5%.
# ATG4B inh: inhibitors of human ATG4B cysteine protease. actives 0.51% (n = 340,000). AID 504462. inhibition, % at 8.33 µM. ATG4B cleavage of LC3-PLA2, NBD-HPC fluorescence, 1 h. Q9Y4P1; in the data active = inhibition above about 40%
# Target sequence (Q9Y4P1 whole entry, looked up): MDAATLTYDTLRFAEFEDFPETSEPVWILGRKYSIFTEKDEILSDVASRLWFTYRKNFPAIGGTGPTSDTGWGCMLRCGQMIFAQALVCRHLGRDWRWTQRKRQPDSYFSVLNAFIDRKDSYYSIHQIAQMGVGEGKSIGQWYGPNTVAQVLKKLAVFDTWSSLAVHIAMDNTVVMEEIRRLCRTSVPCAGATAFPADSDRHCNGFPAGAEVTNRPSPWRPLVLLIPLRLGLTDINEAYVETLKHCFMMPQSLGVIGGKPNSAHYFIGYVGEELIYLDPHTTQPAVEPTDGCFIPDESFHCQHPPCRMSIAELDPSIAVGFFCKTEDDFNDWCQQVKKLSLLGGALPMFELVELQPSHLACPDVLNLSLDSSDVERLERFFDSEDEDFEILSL
# Efflux pump mplx: blocks antifungal efflux pumps in multiplex yeast assay | S. cerevisiae Candida pump triplex, Nile Red efflux | inhibition, % at 10 µM | actives 0.44% (n = 330,000) | AID 485275;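 active = plate passing quality check with inhibition over a set limit, or well fluorescence over plate mean plus 4 SD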;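 note: Nile Red retained in pooled yeast measured as flow cytometry median fluorescence; higher means more Nile Red kept so more efflux inhibition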
# V-ATPase pH: regulators of yeast V-ATPase proton transport | S. cerevisiae, pHLuorin cytosolic pH fluorescence | AID 504577 | actives 0.37% (n = 350,000) | response, % at 10 µM; in the data active = response mostly above about 7.3%, no sharp cut-off; inactive = mostly below about 5.4%; note: actives read high
# Mot1-301 SUMO: inhibitors of SUMOylation pathway: yeast Mot1-301 growth rescue. S. cerevisiae Mot1-301 growth rescue, ATP luminescence, 38.5C; percent above DMSO median, 100 means doubled. growth rescue, % at 18.8 µM. actives 1% (n = 320,000);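 active = every valid replicate shows activation above 250% relative to neutral control wells; inactive = the rest, any valid replicate at or below 250%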
# AI-2 QS modul: Vibrio harveyi AI-2 quorum sensing modulation. Vibrio harveyi JMH597 AI-2 luminescence/OD600 ratio, 9 h; stronger effect = lower value; strain lacks LuxN and CqsS sensors; 0 = neutral-control median. activity change, % at 7.5 µM. actives 0.4% (n = 300,000). AID 2094; in the data active = activity change below about -75%, passing the limit was not always enough;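 note: luminescence divided by OD600 gain over 9 h not by final OD600 alone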
# ATG4B conf: ATG4B (human) inhibition, single-dose confirmed; shares compounds with ATG4B inh; ATG4B protease fluorescent substrate cleavage assay; inhibition, % at 8.33 µM; actives 92% (n = 320); in the data active = inhibition above about 39%
# PLA2 counter: inhibits human PLA2, flagging false ATG4B inhibitors. actives 66% (n = 1,600). purified PLA2, NBD-C6-HPC fluorescence, 45 min. inhibition, % at 8.33 µM. shares compounds with ATG4B inh; in the data active = inhibition above about 50%
# Numbers stand for hits; n = inactive; x = no result given.
SMILES,ATG4B inh,Efflux pump mplx,V-ATPase pH,Mot1-301 SUMO,AI-2 QS modul,PLA2 counter,others
Cc1ccccc1CSc1nnc(-c2cccs2)n1Cc1ccco1,77.8,n,n,n,n,74.6,
Cc1c(N=Cc2c(O)n(C)c(=O)c3ccccc23)c(=O)n(-c2ccccc2)n1C,n,n,n,n,x,x,
CC(/C=C\c1cccnc1)=C/C(=O)O,n,n,n,n,n,x,
Cc1c(NC(=O)CSc2ccccn2)c(=O)n(-c2ccccc2)n1C,n,n,n,n,n,x,
Cc1c(Cl)cccc1NC(=S)NCCc1ccc(C(F)(F)F)cc1,89,n,n,n,n,94,
CCOC(=O)/C=C(\C)N1N=C(c2ccccc2)CC1c1ccccc1 (configuration not stated),n,n,n,x,n,x,
O=C(O)CN1C(=O)/C(=C\c2cc(Br)ccc2OCc2ccccc2Cl)SC1=S,49.8,n,n,n,n,81.1,
O=C(Nc1ccc(N2CCOCC2)cc1N1CCOCC1)c1ccccc1,n,n,n,n,x,x,
CC(=O)CC(=O)Nc1ccc(Nc2ccccc2)cc1,n,n,n,n,n,x,
Nc1c(C(=O)O)sc2nc3c(cc12)CCCC3,n,n,n,n,n,x,
Cc1ccccc1CSc1nnc(-c2ccco2)n1Cc1ccco1,52.6,n,n,n,n,52.4,
O=C(NCC1COc2ccccc2O1)c1cccc(S(=O)(=O)NCc2ccccc2)c1 (configuration not stated),n,n,n,n,n,x,
CCN(CC)C(=O)Cn1cc(C(=O)C(=O)NCCc2c[nH]c3ccccc23)c2ccccc21,n,n,n,n,n,x,
O=S(=O)(NC1CC2CCC1C2)c1ccc(Br)cc1 (configuration not stated),n,n,n,n,n,x,
CSCc1c(C(=O)N2CCCc3ccccc32)oc2ccccc12,61,n,n,n,x,78,
O=C(Oc1c(-c2ccccc2)oc2ccccc2c1=O)c1ccccc1,45.1,n,n,n,n,64.0,
O=C(O)c1cc(N/N=C2/CC(c3ccccc3)Oc3ccccc32)ccc1Cl (configuration not stated),49,n,n,n,n,n,ATG4B conf=59
CN1CCS/C1=C/C=C1\SC(=S)N(CC(=O)O)C1=O,n,n,n,n,n,x,
CCOc1ccc2c(c1)C(c1ccccc1)=NNC(c1ccccc1)=N2,75,n,n,n,n,72,
O=C(CSc1nc2ccccc2c(=O)n1-c1ccc(Cl)cc1)N/N=C/C=C/c1ccccc1[N+](=O)[O-],53.6,n,n,n,n,n,ATG4B conf=72.0
O=C(CSc1nnc2ccccn12)Nc1ccccc1C(=O)O,n,n,n,n,n,x,
CCCNC(=O)CCc1cc(C(C)(C)C)c(O)c(C(C)(C)C)c1,n,n,n,n,n,x,
O=C(CSc1nnc(-c2ccc(Br)cc2)o1)Nc1cccc(C(=O)O)c1,n,n,n,n,n,x,
CCN(CC)C(=O)c1c(Cl)nc(C)c([N+](=O)[O-])c1C,n,n,n,n,n,x,
O=C(O)CC/C(=C\c1ccc(N2CCCC2)c([N+](=O)[O-])c1)c1nc2ccccc2s1,83,n,n,n,n,83,
SMILES,ATG4B inh,Efflux pump mplx,V-ATPase pH,Mot1-301 SUMO,AI-2 QS modul,PLA2 counter,others
Clc1cccc(-c2nnc(SC/C=C/c3ccccc3)n2Cc2ccco2)c1,54.8,n,n,n,n,56.2,
CSc1ccc(CN(C)C(=O)CNC(=O)c2ccc3c(c2)OCO3)cc1,n,n,n,n,n,x,
CCOC(=O)c1cn(Cc2c(C)c(C)c(C)c(C)c2C)nn1,61,n,n,n,n,59,
CCCCn1c(=O)c2ccccc2c2ccccc2c1=O,63.9,n,n,n,x,75.0,
Cc1ccccc1N1CCN(C(=O)NCc2cccc(Cl)c2)CC1,61,n,n,n,n,73,
Cn1c(C(=O)N2CCc3ccccc3C2)cc2oc3ccccc3c21,59.3,n,n,n,n,63.8,
O=[N+]([O-])c1ccc(Cl)c(C2Nc3cccc4cccc(c34)N2)c1,53.7,n,n,n,n,71.3,
O=S(=O)(/C=C/c1ccccc1)N1CCOCC1,n,n,n,n,n,x,
